Measured values published in PubChem BioAssay AID463173 (ICCB-Longwood Screening Facility, Harvard Medical School, 2010).
Out of some 52,000 compounds screened, about 4,300 (8.3%) were called active. For the sample, actives were picked, then their nearest neighbours and some compounds at random. Unmarked numbers belong to inactive results. No stated cut-off is given here; in the data, active means survival mostly below about 52% (no sharp cut-off); inactive means mostly above about 56%.

The molecules below were run on DeltatarO mutant (assay: S. aureus survival, RN4220 and DeltatarO strains – OD600, teichoic acid synthesis inhibitors, primary screen (AID 463173)). Settings: S. aureus RN4220 wild type/DeltatarO growth, OD600, 18 h, stronger effect = lower value, screened at 18.75 µg/mL (by protocol).

**Q.** How did the survival turn out when `CCC(C)c1ccccc1OCC(=O)Nc1ccc(S(=O)(=O)Nc2cc(C)on2)cc1` (centres undefined) was run?
**A.** Its survival is 80%.

**Q.** For `Cc1cccc(NC(=O)c2oc3ccc(S(=O)(=O)N4CCCCC4)cc3c2C)c1C`, which survival is on record?
**A.** The survival was 71%.

**Q.** For `CCC(Cn1nnc2ccccc2c1=O)NC(=O)Nc1ccc(C)cc1C` (centres undefined), which survival is on record?
**A.** The survival was 44% (active).

**Q.** With `COc1ccc(CNC(=O)C2(c3cccs3)CCOCC2)cc1` as the molecule, how does the survival read?
**A.** The survival was 72%.

**Q.** For `Cc1cccc(NC(=O)CSc2nc(C)cc(C)c2C(=O)Nc2ccc(Cl)cc2)c1`, which survival is on record?
**A.** The survival was 44%.

**Q.** How did the survival turn out when `COc1ccc(OC)c(CCNC(=O)c2cc3c(-c4ccccc4F)nn(C)c3s2)c1` was run?
**A.** The survival was 54%.

**Q.** `O=C(c1ccc2c(Cl)c3c(nc2c1)CCCC3)N1CCN(c2ccccc2F)CC1` was tested. Which survival did it give?
**A.** The survival was -3% (active).

**Q.** `COc1ccc(C(C(=O)NCc2ccccc2)N(C(=O)Cn2nnc3ccccc32)c2ccc(OC)cc2)cc1` (centres undefined) was tested. Which survival did it give?
**A.** Its survival is 60%.

**Q.** How did the survival turn out when `COc1ccc(C(=O)Nc2nc3n(n2)C(c2ccc(F)cc2)C=C(c2ccc(Cl)cc2)N3)cc1` (centres undefined) was run?
**A.** Its survival is 54%.

**Q.** How did the survival turn out when `Cn1cc(S(=O)(=O)N2CCCCCC2)cc1C(=O)Nc1ccccc1F` was run?
**A.** The survival was 88%.

**Q.** `CCOc1ccccc1NC(=O)NCc1noc2ccc(C)cc12` was tested. Which survival did it give?
**A.** The survival was 35% (active).

**Q.** Which survival does the source give for `CC(C)CCNC(=O)c1ccc(Cn2c(SCC(N)=O)nc3ccccc3c2=O)cc1` here?
**A.** The survival was 46% (active).

**Q.** `CCC(C(=O)Nc1cc(C)ccc1C)n1c(=O)c(C(F)(F)F)nc2ccccc21` (centres undefined) was tested. Which survival did it give?
**A.** The survival was 102%.

**Q.** Which survival does the source give for `CN1C(=O)/C(=C/c2cccs2)SC1=S` here?
**A.** Its survival is 113%.

**Q.** Which survival does the source give for `CCN(CC)C(=O)Cn1c(SCCOc2ccc(Cl)cc2)nc2ccccc21` here?
**A.** The survival was 43% (active).

**Q.** How did the survival turn out when `CCOC(=O)c1ccc(NC(=O)CSc2cc(-c3ccccc3)nc(C)n2)cc1` was run?
**A.** The survival was 40% (active).

**Q.** With `CCOC(=O)c1c(-c2ccccc2)oc2ccc(NS(=O)(=O)c3ccc(OC)cc3)cc12` as the molecule, how does the survival read?
**A.** Its survival is 60%.

**Q.** Which survival does the source give for `CCCc1c(C)c2ccc(O)c(CN3CCN(c4ccc(F)cc4)CC3)c2oc1=O` here?
**A.** Its survival is 52%.

**Q.** `CCSc1ncc(Cl)c(C(=O)Nc2sc3c(c2C(=O)NC)CCCC3)n1` was tested. Which survival did it give?
**A.** Its survival is 82%.

**Q.** For `CCOC(=O)c1noc2ncnc(Nc3cccc(OC)c3)c12`, which survival is on record?
**A.** The survival was 73%.

**Q.** Which survival does the source give for `O=C(c1ccc2c(c1)N(Cc1ccccc1F)C(=O)c1ccccc1S2(=O)=O)N1CCC(Cc2ccccc2)CC1` here?
**A.** The survival was 71%.

**Q.** `O=C(NCCc1ccc(Cl)cc1)c1ccc2c(c1)N(Cc1cccc(Cl)c1)C(=O)c1ccccc1S2(=O)=O` was tested. Which survival did it give?
**A.** Its survival is 117%.

**Q.** How did the survival turn out when `COC(=O)c1ccc(NC(=O)CCNS(=O)(=O)c2cccc3nsnc23)cc1` was run?
**A.** The survival was 65%.

**Q.** Which survival does the source give for `CCc1nonc1NC(=O)c1oc2cc(C)c(C)cc2c1C` here?
**A.** The survival was 102%.

**Q.** With `CCc1ccccc1NC(=O)CCc1c(C)nc2cc(-c3ccccc3)nn2c1C` as the molecule, how does the survival read?
**A.** The survival was 59%.

**Q.** With `CCCCNC(=O)c1ccc2c(=O)n(-c3ccccc3)c(=O)[nH]c2c1` as the molecule, how does the survival read?
**A.** The survival was 80%.

**Q.** For `Cc1ccc2nc(N(Cc3cccnc3)C(=O)C3COc4ccccc4O3)sc2c1` (centres undefined), which survival is on record?
**A.** Its survival is 94%.

**Q.** How did the survival turn out when `COc1ccc(N(C)C(=O)c2nc(-c3cccc(F)c3)n3c2CCCCC3)c(OC)c1` was run?
**A.** Its survival is 74%.

**Q.** With `Cn1c(=O)oc2cc(S(=O)(=O)N3CCC(C(=O)N4CCN(c5ccc(Cl)cc5)CC4)CC3)ccc21` as the molecule, how does the survival read?
**A.** Its survival is 56%.

**Q.** `Cc1ccc(-n2ncc(C(=O)NC3CCCC3)c2C2CCN(C(=O)OC(C)(C)C)CC2)c(C)c1` was tested. Which survival did it give?
**A.** Its survival is 70%.

**Q.** With `O=C(NCc1ccccc1)C1CCN(c2ncnc3c2nc2n3CCCCC2)CC1` as the molecule, how does the survival read?
**A.** Its survival is 84%.

**Q.** With `CSc1cccc(-c2nnc(NC(=O)c3ccc4c(c3)OCCO4)o2)c1` as the molecule, how does the survival read?
**A.** Its survival is 72%.

**Q.** For `COc1cccc(CNC(=O)c2oc3c(c2C)-c2nn(Cc4cccc(Cl)c4)cc2CC3)c1`, which survival is on record?
**A.** Its survival is 76%.

**Q.** How did the survival turn out when `CCCSCCCNC(=O)CN1C(=O)COc2ccc(S(=O)(=O)N3CCC(C)CC3)cc21` was run?
**A.** The survival was 90%.

**Q.** Which survival does the source give for `CCOC(=O)c1cc(S(=O)(=O)N2CCN(c3ccc(C(C)=O)cc3)CC2)[nH]n1` here?
**A.** Its survival is 126%.

**Q.** How did the survival turn out when `Cc1cccc(CNC(=O)Cn2ccc3cc(S(=O)(=O)N4CCCCCC4)ccc32)c1` was run?
**A.** The survival was -5% (active).

**Q.** Which survival does the source give for `CCOc1ccc(-n2nc(CO)c(C(=O)NCc3cccs3)n2)cc1` here?
**A.** Its survival is 40% (active).

**Q.** For `Cc1ccc2c(CC(=O)N3CCN(c4cccc(Cl)c4)CC3)coc2c1`, which survival is on record?
**A.** Its survival is 75%.

**Q.** With `CCc1ccccc1NC(=O)c1cc2nc(-c3ccc(OC)c(OC)c3)cc(C(F)(F)F)n2n1` as the molecule, how does the survival read?
**A.** Its survival is 52% (active).

**Q.** `COc1ccc(C(=O)Nc2ccccc2-c2nc(-c3ccc(OC)cc3)no2)cc1` was tested. Which survival did it give?
**A.** The survival was 48%.

**Q.** For `CC1CCN(C(=O)C(C)Sc2nnc3c(n2)[nH]c2ccccc23)CC1` (centres undefined), which survival is on record?
**A.** Its survival is 102%.

**Q.** For `COc1ccc(Cl)cc1NC(=O)Cn1ncc2c3ccccc3n(C)c2c1=O`, which survival is on record?
**A.** Its survival is 135%.

**Q.** With `CCOc1ccc(CCNC(=O)c2cnc3sc(N(CC)CC)nn3c2=O)cc1OCC` as the molecule, how does the survival read?
**A.** Its survival is 122%.

**Q.** `CCN1CC=C2C(C#N)=C(N)C(C#N)(C#N)C(C)C2C1` (centres undefined) was tested. Which survival did it give?
**A.** Its survival is 80%.

**Q.** With `COc1ccc(-c2onc(C)c2C)cc1S(=O)(=O)NCc1ccc(C)o1` as the molecule, how does the survival read?
**A.** The survival was 89%.

**Q.** For `COc1ccc(C)cc1NC(=O)Cn1c(=O)n(Cc2nc(C)no2)c(=O)c2ccccc21`, which survival is on record?
**A.** The survival was 79%.

**Q.** Which survival does the source give for `O=C(CN1CCN(Cc2ccccc2Cl)C1=O)NCCc1ccc(Cl)cc1` here?
**A.** The survival was 49%.

**Q.** `COc1ccc(OC)c(NCc2cccn2-c2nnc(N3CCCCC3)s2)c1` was tested. Which survival did it give?
**A.** The survival was 93%.

**Q.** How did the survival turn out when `COc1ccccc1-c1nc(SCC(=O)Nc2ccc(C)c(C)c2)n[nH]1` was run?
**A.** Its survival is 43% (active).
